# CHO-K1 Ca ag: nonselective activator or artifact in parental CHO-K1 cells | Fluo-8 calcium fluorescence; scaled to maximal ATP response, vehicle zero | activation, % at 3 µM | actives 0.48% (n = 360,000) | AID 602248; in the data active = activation above about 15%;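 also: untransfected CHO-K1 host cells lacking M1 receptor as counterscreen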
# M1 PAM: positive allosteric modulators of human M1 muscarinic receptor; activation, % at 3 µM; actives 0.088% (n = 360,000); CHO-K1 hM1, Fluo-8 calcium fluorescence, ACh EC20; 0% = ACh EC20, 100% = maximal ACh; in the data active = activation above about 19%, passing the limit was not always enough
# Target sequence (P11229 whole entry, looked up): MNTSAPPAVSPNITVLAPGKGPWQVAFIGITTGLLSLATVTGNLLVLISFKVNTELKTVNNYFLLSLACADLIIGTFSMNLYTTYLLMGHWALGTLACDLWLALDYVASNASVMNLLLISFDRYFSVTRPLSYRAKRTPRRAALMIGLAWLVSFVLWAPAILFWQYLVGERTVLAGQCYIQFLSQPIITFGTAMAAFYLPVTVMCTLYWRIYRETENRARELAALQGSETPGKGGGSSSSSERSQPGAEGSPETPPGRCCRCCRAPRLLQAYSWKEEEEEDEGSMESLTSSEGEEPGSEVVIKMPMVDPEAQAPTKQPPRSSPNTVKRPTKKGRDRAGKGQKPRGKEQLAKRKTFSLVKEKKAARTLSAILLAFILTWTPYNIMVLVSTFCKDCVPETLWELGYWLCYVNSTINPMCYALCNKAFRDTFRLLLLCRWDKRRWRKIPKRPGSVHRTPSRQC
# CHRM1 agonist: activates human CHRM1 receptor | CHO-K1 hM1, Fluo-8 calcium fluorescence, agonist mode; 0% DMSO, 100% acetylcholine EC100 | actives 0.33% (n = 360,000) | activation, % at 3 µM | AID 588814;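 active = activation above the run's mean compound activation plus 3 SD, cut at about 16% in these data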;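 also: peak over basal fluorescence ratio within a 140 s kinetic read after compound addition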
# CHO-K1 Ca PAM: counter-screen for M1 PAMs: effect in parental CHO-K1 cells; ATP EC20, Fluo-8 calcium fluorescence; 0% at ATP EC20, 100% at ATP max; actives 0.02% (n = 360,000); activation, % at 3 µM;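 active = activation above the run cutoff, the mean activation of all test compounds plus 3 SD, cut at about 40% in these data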;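 also: peak over basal fluorescence ratio in a 140 s read after ATP addition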
# CHRM1 antagonist: blocks human M1 muscarinic receptor; inhibition, % at 3 µM; CHO-K1 hM1, Fluo-8 calcium fluorescence, ACh EC80 antagonist; actives 1.3% (n = 360,000); P11229; AID 588852;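 active = percent inhibition above its own plate's cutoff, namely the mean of that plate's compound wells plus 3 SD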;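 also: peak over basal fluorescence ratio during 140 s after agonist addition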
# CHO-K1 Ca antag: counter-screen for M1 antagonists: effect in parental CHO-K1 cells. actives 0.6% (n = 360,000). inhibition, % at 3 µM. ATP-induced calcium, Fluo-8 fluorescence;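 active = inhibition above a per-plate cutoff, the plate's mean sample inhibition plus 3 SD, cut at about 24% in these data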
# Hits are given with their value; 0 = inactive; - = not tested or not shown. An excerpt weighted towards active compounds, which were near 2.3% of everything screened.
SMILES,CHO-K1 Ca ag,M1 PAM,CHRM1 agonist,CHO-K1 Ca PAM,CHRM1 antagonist,CHO-K1 Ca antag
Cc1ccc(Oc2ccc(OCC(=O)Nc3ccncc3)cc2)cc1,0,0,0,0,40.3,0
CN(C)c1ccc(/C=C(/C#N)C(=O)Nc2nc3c(s2)CCN(Cc2ccccc2)C3)cc1,0,0,18.7,0,23.9,0
COc1cc(C2Nc3ccc4ncccc4c3C3=C2C(=O)CCC3)ccc1O (configuration not stated),0,0,0,0,0,0
CCCCOP(=O)(c1ccc(N(C)C)cc1)C(Nc1ccccc1)c1ccccc1 (configuration not stated),27,0,0,0,0,0
O=C(c1ccccc1)c1c2c(cc3sc4ccccc4[n+]13)-c1cccc3cccc-2c13,24,0,34,0,46,24
COCc1cc([C@@H]2C[C@H]3CN(c4ccccc4)C(=O)[C@]34CCCN24)ccc1OC,0,0,0,0,57,0
C=CCNC(=S)N(CC=C)C1CCS(=O)(=O)C1 (configuration not stated),0,0,0,0,0,0
CC(O)(C#CCN1CCOCC1)c1ccccc1 (configuration not stated),0,0,0,0,0,0
Cc1ccc(C)c(NC(=O)C2CCCN2/C=C/C(=O)C(F)(F)F)c1 (configuration not stated),0,0,0,0,0,26
Cn1c(=O)cc(OCCCC(=O)N2CCN(c3ccccc3)CC2)c2ccccc21,0,0,0,0,0,30
O=C(CCCCl)Oc1ccc2cc(-c3ccc4ccccc4n3)c(=O)oc2c1,0,0,0,0,0,0
Cc1ccc2nc(COC(=O)c3cccnc3Cl)cc(=O)n2c1,0,0,0,0,0,0
CC1Sc2ccc(S(=O)(=O)CCC(=O)N3CCN(c4cccc(Cl)c4)CC3)cc2NC1=O (configuration not stated),0,0,0,0,46,0
CN(C)S(=O)(=O)N1CCN(c2cccc(Cl)c2)CC1,0,0,0,0,0,0
CC1=C(C(=O)N(C)C)CC(CC(=O)NCCCCc2ccccc2)C(=O)N1Cc1ccc(F)cc1 (configuration not stated),0,0,35,0,0,0
Cn1nc(C(C)(C)C)cc1C(=O)N1CCCC(C)(C(=O)NS(=O)(=O)C2CC2)C1 (configuration not stated),0,0,0,0,0,0
C=CCN1C(=O)C2(/C(=C(\O)c3ccc4c(c3)OCCO4)C(=O)C(=O)N2CCCOC)c2ccccc21 (configuration not stated),0,0,0,0,0,0
O=C1CNC(c2ccccc2)C(c2ccccc2)N1 (configuration not stated),0,0,0,0,0,0
CC(C)C(=O)Nc1nnc(NC(=S)Nc2ccccc2)s1,19,0,0,0,0,0
O=c1c2c3n(c(=S)nc2[nH]n1-c1ccccc1)CCCCC3,0,0,0,0,0,0
CCOC(=O)N1CCC(=NNC(N)=O)C1,0,0,0,0,0,0
O=C(COC(=O)/C=C/c1ccc(OC(F)F)cc1)Nc1cccc(S(=O)(=O)N2CCOCC2)c1,0,0,0,0,0,0
CCOC(=O)C1=C(O)/C(=C\c2ccc(CNC(=O)C(=O)Nc3ccccc3)o2)N=C1C,0,0,0,0,0,28.2
CC(C)(C)NC(=O)C1c2ccccc2OCC(=O)N1CCCN1CCOCC1 (configuration not stated),0,-,-,0,-,0
CCNC(=S)Nc1ccc(Cl)c([N+](=O)[O-])c1,0,0,0,0,35.7,0
SMILES,CHO-K1 Ca ag,M1 PAM,CHRM1 agonist,CHO-K1 Ca PAM,CHRM1 antagonist,CHO-K1 Ca antag
CCC(C)N1CCCC1C(=O)Nc1c(C)cc(C)cc1C (configuration not stated),0,0,0,0,0,25
N#CC1CC(c2ccccc2)=NN1c1ccccc1[N+](=O)[O-] (configuration not stated),0,0,0,0,0,23.8
COc1ccc(CN2CCNC(=O)C2CC(=O)N2CCCN(C(C)=O)CC2)c(OC)c1 (configuration not stated),0,0,0,0,0,0
O=C(NCc1ccccc1)C1CC(=O)N(C2CCCCC2)C1 (configuration not stated),0,0,0,0,0,0
Cc1nc2ccccc2c2c(N)c3ccccc3n12,17,0,0,0,0,0
COC(=O)c1cc(NC(=O)Nc2cccc(Cl)c2)ccc1Cl,18.0,0,0,0,32.2,23.8
CC(Cc1ccccc1)NC(=O)c1cc([N+](=O)[O-])ccc1Cl (configuration not stated),0,0,0,0,0,0
CCCCN1C(=N)N([C@@H](CN2CCC[C@H]2CN2C(N)=NC[C@@H]2Cc2ccccc2)C(C)C)C[C@H]1Cc1ccccc1,0,0,0,0,58.6,0
CCC1(c2ccc(F)cc2)NC(=O)N(CC(=O)Nc2cccnc2Cl)C1=O (configuration not stated),0,0,16.8,0,0,0
C=CCN1C(=O)S/C(=C/c2ccc(Sc3nc4ccccc4[nH]3)o2)C1=O,0,0,0,0,0,25.6
COC(=O)c1cccc(C23CC4(C2)[C@H](CN(C)[C@@H]4c2ccccc2)C3c2ccc(C(F)(F)F)cc2)c1 (some centres not stated),0,0,0,0,0,0
COc1cccc(N2CCN(c3ncnc4c3cnn4-c3ccc(C)cc3C)CC2)c1,0,0,0,0,64,0
COc1ccc(N2C(=O)N[C@@H](Cc3ccccc3)C2=O)cc1OC,0,0,0,0,0,0
COc1cc([N+](=O)[O-])ccc1NC(=O)CSc1nncn1-c1cccnc1,0,0,0,0,0,0
CCCCCCCCCCn1c2c(c(=N)c3c1CCC3)CCC2,0,0,0,0,35,0
CC1=NN(c2ccccc2)C(=O)/C1=C\C=C1/N(C)c2ccccc2C1(C)C,32.0,0,22.9,0,25.9,0
CC(C)c1ccc(CCNC(=O)c2cccc(S(=O)(=O)N3CCN(C)CC3)c2)cc1,16,0,0,0,0,0
COc1ccc(C(Cl)=C(C=O)c2ccc(OC)c(OC)c2)cc1OC,0,0,17.5,0,0,0
Cc1ccc(C(=O)NC2CCN(CC(=O)Nc3ccccc3Cl)CC2)cc1,15.6,0,0,0,0,0
Cc1ccc(S(=O)(=O)n2cccc2/C=C/[N+](=O)[O-])cc1,0,0,0,0,0,0
O=C(CN1CCCCC1)Nc1ccccc1NC(=O)CN1CCCCC1,0,0,0,0,0,0
Fc1ccc(C(CCCn2nnc(-c3cccnc3)n2)c2ccc(F)cc2)cc1,0,0,0,0,27.3,0
O=C(CN1CCCCC1)N1CCCc2ccccc21,0,0,0,0,0,0
CN(Cc1cccc2cnccc12)C(=O)CCc1nnc(CCc2ccccc2)o1,16.7,0,0,0,0,0
Cc1ccccc1CN1CCN(CC2CC3C=CC2C3)CC1 (configuration not stated),0,0,0,0,54.0,0
CCCCc1ccc(N/C(N)=N/c2nc(C)cc(C)n2)cc1,41.6,0,34.8,0,82.6,45.9
Cc1ccc(CC(CC(=O)O)C(=O)NCC23CC4CC(CC(C4)C2)C3)cc1 (configuration not stated),0,0,0,0,0,0

# High-throughput results (PubChem BioAssay)
